# Source: PubChem BioAssay (NCATS)
# “And” between values parts separate entries of the source, which are not always exact repeats. Equal entries are not always repeated. Records with an inconclusive call do not appear. The source made the active and inactive calls. Unless noted, the rule behind the calls is not given here.
# Assays:
# [1] = qHTS Assay for Identifying Gametocytocidal Compounds (AID 743244; active = well fitted curve in the direction sought with a large enough effect; an effect the other way counts as inactive or inconclusive;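 note: % is set by controls: 0 for no effect and ±100 for the full control effect; actives lower the fluorescent signal which means gametocytes are killed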); details: P. falciparum 3D7 stage III-V gametocytes, alamarBlue, 72 h; max response: stronger effect = lower value
# Summary of the method: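 In this qHTS viability screen, late-stage 3D7 gametocytes are incubated with compound for 72 h, then with alamarBlue for 24 h; reduced resorufin fluorescence marks killing.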
# [2] = qHTS profiling for inhibitors of Plasmodium falciparum (3D7) proliferation (AID 743322);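 note: infected erythrocytes exposed to compound for 72 h before lysis; 100% = DMSO vehicle wells and 0% = 0.29 µM artemisinin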; details: P. falciparum 3D7 proliferation; at 28.7 µM (top of the series) unless noted
# Summary of the method: (§1)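 Parasite DNA was quantified by SYBR Green I fluorescence (ex 485, em 535 nm) after overnight lysis in saponin/Triton buffer at room temperature. Cultures at 0.3% parasitemia and 2.5% hematocrit were first exposed to compound for 72 h at 37 C; signals were normalised to artemisinin (0.29 uM) and vehicle wells.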
# [3] = qHTS profiling for inhibitors of Plasmodium falciparum (DD2) proliferation (AID 743323); details: lower = more inhibition; at 28.7 µM (top of the series) unless noted
# Summary of the method: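 P. falciparum Dd2-infected erythrocytes (0.3% parasitemia, 2.5% hematocrit) exposed 72 h at 37 C, 5% CO2. Lysis with SYBR Green, overnight at room temperature, fluorescence 485/535 nm; normalized to 0.29 uM artemisinin and DMSO.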
# [4] = qHTS profiling for inhibitors of Plasmodium falciparum (HB3) proliferation (AID 743324; active = well fitted curve in the direction sought with a large enough effect; an effect the other way counts as inactive or inconclusive;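 note: 100% = DMSO vehicle wells and 0% = artemisinin-treated control wells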); details: Plasmodium falciparum HB3 blood-stage proliferation; at 28.7 µM (top of the series) unless noted
# Summary of the method: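 SYBR Green fluorescence (485 ex/535 em) of lysed cultures, incubated overnight at room temperature in the dark, quantifies parasite DNA. Infected erythrocytes at 0.3% parasitemia and 2.5% hematocrit were exposed 72 h; values normalized to DMSO and 0.29 uM artemisinin controls.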
# [5] = qHTS profiling of the MIPE4 collection as inhibitors of Plasmodium falciparum (3D7) proliferation (AID 743344);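 note: scaled between DMSO vehicle wells and 0.29 µM artemisinin as full inhibition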; details: P. falciparum 3D7 in erythrocytes, SYBR Green DNA fluorescence, 72 h; at 28.5 µM (top of the series) unless noted
# Summary of the method: as §1
# [6] = qHTS profiling of the MIPE4 collection as inhibitors of Plasmodium falciparum (DD2) proliferation (AID 743345); details: P. falciparum Dd2 in erythrocytes, SYBR Green DNA, 72 h; at 28.5 µM (top of the series) unless noted
# Summary of the method: as §1
# [7] = qHTS profiling of the MIPE4 collection as inhibitors of Plasmodium falciparum (DD2) proliferation (Rep 2) (AID 743346); details: P. falciparum Dd2 in erythrocytes, SYBR Green DNA, 72 h; at 28.5 µM (top of the series) unless noted
# Summary of the method: as §1
# [8] = qHTS profiling of the MIPE4 collection as inhibitors of Plasmodium falciparum (HB3) proliferation (AID 743347);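 note: plate controls were DMSO vehicle wells for no effect and artemisinin wells for full effect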; details: P. falciparum HB3 in erythrocytes, SYBR Green DNA, 72 h; at 28.5 µM (top of the series) unless noted
# Summary of the method: as §1
# [9] = Cell Proliferation Assay Versus the ED40515 IL2 Independent ATL cell lines (AID 1053194; calls by dose curve); details: ED40515 IL2-independent ATL cells
# Summary of the method: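 CellTiter-Glo luminescence, read after 15 min at RT, gave viability of IL-2-free ED40515 cells (1000/well, RPMI plus 5% FBS) following 48 h drug exposure at 37C. Control wells held DMSO or 9.2 uM bortezomib.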
# [10] = Cell Proliferation Assay Versus the ED40515 IL2 Dependent ATL cell lines (AID 1053195; calls by dose curve); details: ED40515 IL2-dependent ATL cells
# Summary of the method: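 CellTiter-Glo luminescence (15 min, RT) measured viability after 48 hours at 37C; cells were ED40515 +IL2, 1000/well, in phenol red-free RPMI with 5% FBS. Controls: DMSO and 9.2 uM bortezomib.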
# [11] = qHTS for Activators of Parkin Expression: LOPAC Validation Assay (NLuc Reporter) (AID 720572; active = well fitted curve in the direction sought with a large enough effect; an effect the other way counts as inactive or inconclusive;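 note: 0% = DMSO and 100% = positive control compound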)
# Summary of the method: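 Cells harboring the Parkin-promoter coincidence reporter were treated for 24 h at seven concentrations. NLuc output was measured sequentially after the FLuc channel and scaled between DMSO and positive control values.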
# [12] = qHTS for Activators of Parkin Expression: LOPAC Validation Assay (FLuc Reporter) (AID 720573; active = well fitted curve in the direction sought with a large enough effect; an effect the other way counts as inactive or inconclusive;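 note: 0% = DMSO and 100% = positive control compounds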)
# Summary of the method: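 FLuc signal from Parkin-promoter coincidence reporter neuronal cells, normalized to DMSO and positive control (100%). Cells (1,500/well) pre-incubated 24 h, then exposed to LOPAC compounds in 7-point dose response for 24 h at 37 C, 5% CO2.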
# [13] = qHTS assay for small molecule agonists of the antioxidant response element (ARE) signaling pathway measured by Nrf2-dependant transcriptional activity (AID 720636; active = well fitted curve in the direction sought with a large enough effect in the repeat runs; an effect the other way counts as inactive or inconclusive;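 note: HepG2 cells with an ARE-driven luciferase reporter; % of control where 0% means no effect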)
# Summary of the method: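 First, ARE-luc HepG2 cells attached for 6 hr at 37 C in 1% dialyzed FBS medium. Next, compound or DMSO was added and incubated 16 hr. Finally, ONE-Glo reagent was added and luminescence measured after 30 min.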
# [14] = qHTS assay for small molecule agonists of the antioxidant response element (ARE) signaling pathway measured by Nrf2-dependant transcriptional activity - cell viability counter screen (AID 720653; active = well fitted curve in the direction sought with a large enough effect in the repeat runs; an effect the other way counts as inactive or inconclusive; note: % is set by controls: 0 for no effect and ±100 for the full control effect); details: ARE-bla HepG2 viability, CellTiter-Glo ATP luminescence, 16 h; stronger effect = lower value
# Summary of the method: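 ARE-bla HepG2 cells (2,000/well) rested 5 hrs at 37C/5% CO2, then exposed to compounds in DMSO for 16 hrs. Viability was read in the same wells as intracellular ATP by luminescence, 30 min at room temperature after reagent addition.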
# [15] = molecular target: T1, Hexokinase-4 (Homo sapiens) + Glucokinase regulatory protein (Homo sapiens) (UniProt P35557+Q14397); assay: qHTS assay for inhibitors of recombinant human GCK-GKRP interaction: Diaphorase-coupled assay (AID 743205; active = well fitted curve in the direction sought with a large enough effect; an effect the other way counts as inactive or inconclusive)
# T1 sequence (P35557 whole entry, looked up): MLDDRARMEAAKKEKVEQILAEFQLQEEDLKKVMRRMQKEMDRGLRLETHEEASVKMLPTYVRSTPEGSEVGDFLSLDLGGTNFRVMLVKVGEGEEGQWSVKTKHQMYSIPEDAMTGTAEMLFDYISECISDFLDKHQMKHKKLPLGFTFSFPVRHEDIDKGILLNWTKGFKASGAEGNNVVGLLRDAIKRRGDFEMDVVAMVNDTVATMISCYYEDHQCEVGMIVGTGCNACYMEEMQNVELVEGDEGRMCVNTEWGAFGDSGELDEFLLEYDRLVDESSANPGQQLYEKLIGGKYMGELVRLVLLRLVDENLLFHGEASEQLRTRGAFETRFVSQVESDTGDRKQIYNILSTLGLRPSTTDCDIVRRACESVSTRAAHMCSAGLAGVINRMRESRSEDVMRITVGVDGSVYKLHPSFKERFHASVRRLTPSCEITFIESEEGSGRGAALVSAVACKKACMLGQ
# T1 sequence (Q14397 whole entry, looked up): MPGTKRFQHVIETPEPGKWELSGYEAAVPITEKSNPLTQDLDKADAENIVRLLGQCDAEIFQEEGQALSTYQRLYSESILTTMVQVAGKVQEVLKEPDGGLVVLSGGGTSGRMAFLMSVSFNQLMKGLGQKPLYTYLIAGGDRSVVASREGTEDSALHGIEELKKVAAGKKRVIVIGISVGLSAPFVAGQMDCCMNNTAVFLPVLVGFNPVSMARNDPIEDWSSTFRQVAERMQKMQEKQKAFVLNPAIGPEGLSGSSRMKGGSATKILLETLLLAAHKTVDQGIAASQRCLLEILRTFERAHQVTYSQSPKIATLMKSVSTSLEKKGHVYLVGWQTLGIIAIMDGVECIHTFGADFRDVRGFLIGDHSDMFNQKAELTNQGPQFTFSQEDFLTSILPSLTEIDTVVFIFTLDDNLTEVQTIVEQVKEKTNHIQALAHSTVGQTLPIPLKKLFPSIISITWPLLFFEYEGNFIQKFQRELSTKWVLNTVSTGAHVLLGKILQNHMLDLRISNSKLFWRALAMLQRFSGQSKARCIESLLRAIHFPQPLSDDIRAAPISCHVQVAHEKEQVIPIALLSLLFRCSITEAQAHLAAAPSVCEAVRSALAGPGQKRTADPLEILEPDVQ
# Summary of the method: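 A kinetic fluorescence read (Ex 525/Em 590 nm, every minute for 30 minutes) tracked resorufin from a G6PDH-diaphorase coupled GCK reaction. It contained 10 nM GST-GCK, 10 nM FLAG-GKRP, 5 mM glucose, 0.4 mM ATP in Hepes pH 7.6. Normalized to with/without-enzyme DMSO controls.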
# [16] = molecular target: T1, Hexokinase-4 (Homo sapiens) + Glucokinase regulatory protein (Homo sapiens); assay: qHTS assay for inhibitors of recombinant human GCK-GKRP interaction: ADP-Glo assay (AID 743206; active = well fitted curve in the direction sought with a large enough effect; an effect the other way counts as inactive or inconclusive;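 note: plate controls were DMSO plus enzyme for no effect and no enzyme for full effect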)
# Summary of the method: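 Pin-transferred compounds meet a 15 nM GST-GCK/15 nM FLAG-GKRP/2 uM S6P mix (dispense concentrations). ATP is then added to 0.4 mM final with 5 mM glucose, and the reaction runs 60 min at room temperature. ADP is quantified luminescently.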
# [17] = molecular target: T1, Hexokinase-4 (Homo sapiens) + Glucokinase regulatory protein (Homo sapiens); assay: qHTS assay for inhibitors of recombinant human GCK-GKRP interaction: HTRF assay (AID 743207; active = well fitted curve in the direction sought with a large enough effect; an effect the other way counts as inactive or inconclusive;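 note: 0% = DMSO with GCK present and -100% = DMSO wells lacking GCK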)
# Summary of the method: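 After 60 min equilibration at room temperature with anti-FLAG XL665 and anti-GST antibodies, FRET ratio (665/615 nm, excitation 320 nm) was read. Proteins: GST-GCK and FLAG-GKRP, each 5 nM, plus 2 uM S6P, pH 7.1 buffer; GCK-free wells define minimum signal.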
# [18] = qHTS assay for cell viability of HEK293 cells (AID 743288; active = well fitted curve in the direction sought with a large enough effect; an effect the other way counts as inactive or inconclusive; note: % is set by controls: 0 for no effect and ±100 for the full control effect; nearly all actives have a fitted effect of over 50% in size); details: ATP luminescence (CellTiter-Glo), 18 h; max response: stronger effect = lower value
# Summary of the method: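 Readout is luciferase-coupled ATP content (CellTiter-Glo luminescence, 30 min room temperature) as a measure of metabolically competent cells. Parental HEK293 cells were plated 5 h or more before compound addition, then treated 18 h at 37 C.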
# [19] = qHTS assay for cell viability of the p53RE-bla HCT-116 cell line (AID 743292; active = well fitted curve in the direction sought with a large enough effect; an effect the other way counts as inactive or inconclusive; note: potency is the fitted concentration of half-maximal effect; nearly all actives have a fitted effect of over 55% in size)
# Summary of the method: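 Quantitative high-throughput format: compounds in DMSO were pinned onto p53RE-bla HCT-116 cells (4,000/well) and incubated 16 h at 37 C. Total intracellular ATP, read by CellTiter-Glo luminescence, reflects viable cell number.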
smiles,measurement,setting,value
COc1cc(F)c(F)c(Nc2ccc(I)cc2F)c1NS(=O)(=O)C1(C[C@H](O)CO)CC1,max response,[1],19.8% (inactive)
same,remaining parasite growth % (stronger effect = lower value),[2],83.5%
same,"activity, percent of control",[3],78.6%
same,"remaining proliferation (% of control), lower = more inhibition",[4],39.5%
same,"parasite growth, % of DMSO control",[5],45.3%
same,"parasite growth remaining, % of DMSO control (lower = more inhibition)",[6],71.1%
same,"parasite growth, % of control (lower = inhibition)",[7],26.7%
same,"growth, % of control",[8],17.2%
same,Potency,[9],26.4 µM (active)
Oc1cccc(-c2nc(N3CCOCC3)c3oc4ncccc4c3n2)c1,max response,[1],-13.9% (inactive)
same,remaining parasite growth % (stronger effect = lower value),[2],-0.106%
same,"activity, percent of control",[3],2.54%
same,"remaining proliferation (% of control), lower = more inhibition",[4],1.45%
same,"parasite growth remaining, % of DMSO control (lower = more inhibition)",[6],8.08% [at 57.5 µM]
same,"parasite growth, % of control (lower = inhibition)",[7],21.1% [at 57.5 µM]
same,"growth, % of control",[8],5.67% [at 57.5 µM]
same,Potency,[9],1.32 µM (active)
CS(=O)(=O)c1cccc(CNc2nc(Nc3ccc4c(c3)CCC(=O)N4)ncc2C(F)(F)F)c1,"activity, percent of control",[3],108%
same,"remaining proliferation (% of control), lower = more inhibition",[4],101%
same,"parasite growth, % of DMSO control",[5],12.1%
same,"parasite growth remaining, % of DMSO control (lower = more inhibition)",[6],14.8%
same,"parasite growth, % of control (lower = inhibition)",[7],28.9%
same,"growth, % of control",[8],10.1%
same,Potency,[9],4.69 µM (active)
same,Potency,[10],3.32 µM (active)
CNC(=O)c1ccccc1Sc1ccc2c(/C=C/c3ccccn3)n[nH]c2c1,max response,[1],40.9% (inactive)
same,Potency,[9],16.6 µM (active)
Nc1ncnc2nc(-c3ccc(N4CCOCC4)nc3)cc(-c3cccc(Br)c3)c12,max response,[1],-13.8% (inactive)
same,Potency,[9],29.6 µM (active)
Cc1ccc(NC(=O)c2cccc(C(C)(C)C#N)c2)cc1Nc1ccc2ncn(C)c(=O)c2c1,max response,[1],-12.3% (inactive)
same,remaining parasite growth % (stronger effect = lower value),[2],34.8%
same,"activity, percent of control",[3],49.3%
same,"remaining proliferation (% of control), lower = more inhibition",[4],7.17%
same,"parasite growth, % of DMSO control",[5],17.3%
same,"parasite growth remaining, % of DMSO control (lower = more inhibition)",[6],39.9%
same,"parasite growth, % of control (lower = inhibition)",[7],51%
same,"growth, % of control",[8],16.2%
same,Potency,[9],26.4 µM (active)
CC(C)(Sc1ccc(CCN(CCCCC2CCCCC2)C(=O)NC2CCCCC2)cc1)C(=O)O,Potency,[11],inactive
same,outcome,[12],inactive
same,outcome,[13],inactive
same,max response,[14],1.89% (inactive)
same,outcome,[15],inactive
same,outcome,[16],inactive
same,outcome,[17],inactive
same,max response,[1],7.17% (inactive) and -0.948% (inactive)
same,max response,[18],-6.91% (inactive)
same,Potency,[19],12.6 µM (active)
same,"activity, percent of control",[3],100%
same,"remaining proliferation (% of control), lower = more inhibition",[4],92.7%
same,"parasite growth, % of DMSO control",[5],65.2%
same,"parasite growth remaining, % of DMSO control (lower = more inhibition)",[6],91.6%
same,"parasite growth, % of control (lower = inhibition)",[7],51.8%
same,"growth, % of control",[8],78.8%
same,Potency,[9],33.2 µM (active)
same,Potency,[10],18.7 µM (active)
Nc1nccc(-c2ccc3noc(-c4ccc(Cl)cc4)c3c2)n1,max response,[1],-14.8% (inactive)
same,"activity, percent of control",[3],76.1%
same,"remaining proliferation (% of control), lower = more inhibition",[4],81.1%
same,"parasite growth remaining, % of DMSO control (lower = more inhibition)",[6],92.5%
same,"parasite growth, % of control (lower = inhibition)",[7],79.2%
same,"growth, % of control",[8],33.5%
same,Potency,[9],18.7 µM (active)
same,Potency,[10],23.5 µM (active)
CC1(C)SCCN(S(=O)(=O)c2ccc(OCC#CCO)cc2)[C@@H]1C(=O)NO,max response,[1],1.92% (inactive)
same,remaining parasite growth % (stronger effect = lower value),[2],107%
same,"activity, percent of control",[3],104%
same,"remaining proliferation (% of control), lower = more inhibition",[4],81.4%
same,"parasite growth remaining, % of DMSO control (lower = more inhibition)",[6],66%
same,"parasite growth, % of control (lower = inhibition)",[7],70%
same,"growth, % of control",[8],112%
same,Potency,[9],37.2 µM (active)
C#Cc1cccc(Nc2ncnc3cc(OCCOC)c(OCCOC)cc23)c1,max response,[1],10.7% (inactive) and -0.582% (inactive)
same,remaining parasite growth % (stronger effect = lower value),[2],12.2%
same,"activity, percent of control",[3],27.9%
same,"remaining proliferation (% of control), lower = more inhibition",[4],6.23%
same,"parasite growth, % of DMSO control",[5],24.3%
same,"parasite growth remaining, % of DMSO control (lower = more inhibition)",[6],50.4%
same,"parasite growth, % of control (lower = inhibition)",[7],43.1%
same,"growth, % of control",[8],4.75%
same,Potency,[9],11.8 µM (active)
